Results filed as inconclusive are left out. Activity calls are given as the source filed them. Calls follow the shape of the dose curve; as a rule, active = well fitted cell-killing curve with a large enough effect; inconclusive = small, poorly fitted or top-dose-only effect; inactive = flat fitted curve, though single readings scatter.
Assay: DAPI mCherry counterscreen qHTS for Zika virus inhibitors; also: nearly all actives have a fitted effect of over 55% in size
Conditions: Vero cells, DAPI nuclear count cytotoxicity, imaging 48-72 h, infected with Zika reporter virus, MOI 1; series mostly up to 32.6 µM; activity change, negative = cell loss: at the top concentration
From the text: Assay Submitters (PI): Avindra Nath, Ph.D., National Institute of Neurological Disorders and Stroke (NINDS), Bethesda, MD Radhakrishnan Padmanabhan, Ph.D., Georgetown University (GU), Washington D.C. Zika Virus causes congenital defects, including microcephaly and is associated with Guillain-Barre syndrome, eningoencephalitis and myelitis in infected adult. […] Using a target-based approach, we hope to establish a screening paradigm to uncover novel, cell-active NS2B-NS3 protease (Zika Virus) specific inhibitors from NCATS' collection of small molecules using qHTS. […] Four assay panel was created to identify potential Zika Virus inhibitors. Namely, (1) GU unlinked NS2B-NS3 AMC tagged protease qHTS, (2) GU unlinked NS2B-NS3 Rhodamine tagged protease qHTS, (3) NINDS linked NS2B-NS3 AMC tagged protease qHTS, (4) NINDS linked NS2B-NS3 Rhodamine tagged protease qHTS. Active compounds were re-acquired and re-screened to confirm inhibition. Inhibitors were further screened against various confirmatory and counterscreens in dose response format. […] A DAPI (mCherry counterscreen) which determine Vero cell cytotoxicity was used to exclude false positive compounds. […] Early Translation Branch (ETB) National Center for Advancing Translational Sciences (NCATS), Rockville, MD National Institute of Health (NIH), Bethesda, Maryland
384 well ZIKV-mCherry & mCherry DAPI counterscreen: We have developed a new orthogonal imaging assay in 384-well plate format, which uses recombinant virus ZIKV-mCherry in Vero cells. Briefly, 30 microL of Vero cells derived from a green monkey cell line, were dispensed by Multidrop Dispenser into a clear solid bottom black 384 well plate (ultracarrier, Perkin Elmer LifeSciences) at a concentration of 5,000 cells per well. The plate was incubated overnight in a CO2 incubator at 37 degrees C. Compounds were delivered as a 126 nL DMSO solution by Kalypsys pintool transfer. Following compound transfer, 10 microL of ZIKV-mCherry was added at an MOI of 1 and incubated in a CO2 incubator for 48-72 hrs at 37 degrees C. After sufficient incubation of infected cells in test plates, 8 microL of 32% PFA was dispensed into assay plates to fix cells and incubated for 20 min at room temperature. Plates were washed 3 times with PBS using BioTek EL406 microplate washer/dispenser. After washing, 30 microL of PBS with 0.01% TX-100 containing Hoechst dye was dispensed into the each well of the plates for nuclear staining. 384-well plates were imaged on an automated, widefield high content imager (INCell 2200, GE Healthcare) using a 10x/0.45 NA lens and standard DAPI (nuclear stain) and mCherry (cy5) excitation and emission filters. The TIFFs were quantitated using the canned Multi Target Analysis protocol (GE Investigator Workstation software v3.7.2). Briefly, nuclei from the DAPI channel were identified using top hat segmentation and a sensitivity setting of 96 and minimum size area of 35 microm2. A recombinant Zika viral infection was monitored in the Cy5 channel (cells) using a 2 microm collar dilation from the nuclear bitmap. mCherry objects with an average nuclear RFU intensity above 450 (3 stdev above mean negative control wells) were considered "mcherry positive" and data was analyzed by percent infection rate.
With `CC(C)C1=CCC(C)(O)C(OC2OC(CO)C(O)C(O)C2O)C1` (stereo not given) the “activity change, negative = cell loss” value was -8.05% [at 24.2 µM] (inactive).
In the case of `Cc1oc2c(cc(NS(=O)(=O)c3ccc(Br)cc3)c3ccccc32)c1C(=O)OCc1ccccc1`, the “activity change, negative = cell loss” value is reported as -18.7% (inactive).
For `CCOc1nc2cccc(C(=O)OC(C)OC(=O)OC3CCCCC3)c2n1Cc1ccc(-c2ccccc2-c2nn[nH]n2)cc1` (stereo not given), the Potency was 15.8 µM (active).
For `Cc1c(Cl)cccc1NS(=O)(=O)c1ccc(NS(=O)(=O)c2ccc3c(c2)OCCO3)cc1`, the Potency was 31.6 µM (active).
For `CNC(=O)c1cc(Oc2ccc(NC(=O)Nc3ccc(Cl)c(C(F)(F)F)c3)cc2)ccn1`, the Potency was 4.47 µM (active).
For `CCOc1ccc(-c2cc(NC(=O)c3c(F)cccc3F)c(C(=O)O)s2)cc1`, the Potency was 5.01 µM (active).
In the case of `O=C(Nc1cccc(C(=O)OCc2cc(=O)n3nc(C4CC4)sc3n2)c1)c1ccc(F)cc1`, the “activity change, negative = cell loss” value is reported as -8.64% (inactive).
In the case of `Cc1c(C)n(Cc2ccc(-c3ccccc3C(=O)O)cc2)c2ccc(C(=O)N[C@@H](C)c3ccc([N+](=O)[O-])cc3)cc12`, the Potency is reported as 35.5 µM (active).
For `CC1(C)CCC(C)(C)c2cc3c(cc21)Sc1ccccc1N=C3c1ccc(C(=O)O)cc1`, the Potency was 8.91 µM (active).
In the case of `CCS(=O)(=O)c1cccc(C(=O)Nc2ccc(-c3nc4ccccc4s3)c(O)c2)c1`, the Potency is reported as 14.1 µM (active).
With `Cc1ccc(C(=O)Nc2ccc(S(=O)(=O)O)c3cc(S(=O)(=O)O)cc(S(=O)(=O)O)c23)cc1NC(=O)c1cccc(NC(=O)Nc2cccc(C(=O)Nc3cc(C(=O)Nc4ccc(S(=O)(=O)O)c5cc(S(=O)(=O)O)cc(S(=O)(=O)O)c45)ccc3C)c2)c1` the “activity change, negative = cell loss” value was -11.1% (inactive).
In the case of `Cc1cc(N2CCOCC2)cc2[nH]c(-c3c(NC[C@@H](O)c4cccc(Cl)c4)cc[nH]c3=O)nc12`, the Potency is reported as 12.6 µM (active).
In the case of `CCCCCCCCc1ccc(CCC(N)(CO)CO)cc1`, the Potency is reported as 10 µM (active).
With `O=c1c(O)c(-c2ccc(O)cc2O)oc2cc(O)cc(O)c12` the “activity change, negative = cell loss” value was -7.22% (inactive).
For `CO[C@H]1C[C@@H](O[C@@H]2/C(C)=C/C[C@@H]3C[C@@H](C[C@]4(CC[C@H](C)[C@@H](C5CCCCC5)O4)O3)OC(=O)[C@@H]3C=C(C)/C(=N/O)[C@H]4OC/C(=C\C=C\[C@@H]2C)[C@]43O)O[C@@H](C)[C@H]1O`, the Potency was 11.2 µM (active).
In the case of `CC(C)=CCc1c2c(c3occ(-c4ccc(O)c(O)c4)c(=O)c3c1O)C=CC(C)(C)O2`, the Potency is reported as 8.91 µM (active).
For `CCOC(=O)c1ccc(N2C(=O)c3n[nH]c(-c4cccs4)c3C2c2ccc(C(C)(C)C)cc2)cc1` (stereo not given), the Potency was 10 µM (active).
For `O=C(O)c1cc(N(Cc2ccc(C3CCCCC3)cc2)C(=O)c2ccc(Oc3ccccc3)cc2)ccc1O`, the Potency was 35.5 µM (active).
With `Nc1ncnc2c1ncn2[C@@H]1O[C@H](CSCC[C@H](N)C(=O)O)[C@@H](O)[C@H]1O` the “activity change, negative = cell loss” value was -6.03% (inactive).
For `Cc1ccccc1NC(=O)Nc1ccc(CN2C(=O)N([C@@H](CC(C)C)C(=O)N[C@@H](CC(=O)O)c3ccccc3)C(=O)C2(C)C)cc1`, the Potency was 7.08 µM (active).
In the case of `CCOc1ccc(C(=O)Nc2cccc(C(=O)OCc3cc(=O)n4nc(C5CC5)sc4n3)c2)cc1`, the Potency is reported as 11.2 µM (active).
For `O=C(Nc1ccc(S(=O)(=O)Nc2nccs2)cc1)C(c1ccccc1)c1ccccc1`, the “activity change, negative = cell loss” value was -27.2% (inactive).
With `CC(C)c1cc(C(C)C)c(CC(=O)NS(=O)(=O)Oc2c(C(C)C)cccc2C(C)C)c(C(C)C)c1` the Potency was 10 µM (active).
For `Cc1ccc(NC(=O)c2ccc3c(O)c(S(=O)(=O)c4ccccc4)c(=O)[nH]c3c2)cc1Cl`, the “activity change, negative = cell loss” value was -17% (inactive).
With `Cc1c(NS(=O)(=O)c2ccccc2)cc(C(C)C)c(O)c1S(=O)(=O)c1ccc(Cl)cc1` the Potency was 28.2 µM (active).
For `O=C(Nc1cccc(C(=O)OCc2cc(=O)n3nc(C4CC4)sc3n2)c1)c1cccc(Cl)c1`, the “activity change, negative = cell loss” value was -11.2% (inactive).
For `Oc1cc2ccccc2c2ccccc12`, the Potency was 10 µM (active).
In the case of `CCCCc1nn2c(=O)cc(COC(=O)c3ccc(NC(=O)CCc4ccccc4)cc3)nc2s1`, the “activity change, negative = cell loss” value is reported as -3.78% (inactive).
For `CC(C)(Sc1ccc(CCN(CCCCC2CCCCC2)C(=O)NC2CCCCC2)cc1)C(=O)O`, the Potency was 14.1 µM (active).
For `COc1cc(Nc2nc3ccccc3nc2NS(=O)(=O)c2cccc(NC(=O)c3ccc(C)c(OC)c3)c2)cc(OC)c1`, the Potency was 4.47 µM (active).
With `O=S(=O)(Nc1cc(Cl)c(Oc2cnc3ccccc3c2)c(Cl)c1)c1ccc(Cl)cc1Cl` the Potency was 12.6 µM (active).
In the case of `Nc1cc(N)c(N=Nc2ccc(S(=O)(=O)Nc3nccs3)cc2)cc1N=Nc1ccc(S(=O)(=O)Nc2nccs2)cc1`, the “activity change, negative = cell loss” value is reported as -12.3% (inactive).
For `CC(=O)Oc1cc2c(c(C)c1OC(C)=O)CC=C1[C@@]2(C)CC[C@@]2(C)[C@H]3C[C@](C)(C(=O)O)CC[C@]3(C)CC[C@]12C`, the Potency was 2.82 µM (active).
With `O=C(NCc1ccc(Oc2ccccc2)cc1)c1nc(-c2cc(Br)c(O)c(Br)c2)no1` the Potency was 8.91 µM (active).
With `Cc1ccc(S(=O)(=O)Nc2cc(SCC(=O)O)c(O)c3ccccc23)cc1[N+](=O)[O-]` the Potency was 8.91 µM (active).
For `CN(C)[C@@H]1C(=O)C(C(=O)NCN2CCCC2)=C(O)[C@@]2(O)C(=O)C3=C(O)c4c(O)cccc4[C@@](C)(O)C3C[C@@H]12` (stereo not given in full), the “activity change, negative = cell loss” value was -14.8% (inactive).
In the case of `O=C(O)c1cc(O)c2cccc(O)c2c1O[C@@H]1O[C@H](CO)[C@@H](O)[C@H](O)[C@H]1O`, the “activity change, negative = cell loss” value is reported as -6.37% [at 24.2 µM] (inactive).
For `Cc1cc(NC(=O)c2ccc(Cl)c(Cl)c2)ccc1-c1cc2ccccc2oc1=O`, the Potency was 15.8 µM (active).
In the case of `COc1cnc(-c2ccc(Cn3c(CC(C)(C)C(=O)O)c(SC(C)(C)C)c4cc(OC[C@@H]5Cc6ccccc6N5C(C)=O)ccc43)cc2)nc1`, the Potency is reported as 15.8 µM (active).
For `O=c1oc2ccccc2cc1-c1nnc(Nc2ccc(Cl)cc2Cl)s1`, the “activity change, negative = cell loss” value was -17.8% (inactive).

— PubChem BioAssay AID1347156 (National Center for Advancing Translational Sciences (NCATS), 2019)
% is scaled to controls: 0 for no effect and ±100 for the full control effect; potency is read from the fitted curve at half-maximal effect.
